Test results from ChEMBL document CHEMBL1157539, “Thousands of chemical starting points for antimalarial lead identification” (Nature, 2010).

Experiments:
Type in all cases: functional
Plasmodium falciparum [1] = assay: GSK_TCMDC: Inhibition of Plasmodium falciparum 3D7 in whole red blood cells, using parasite LDH activity as an index of growth. Test compounds present at 2uM
Plasmodium falciparum [2] = assay: GSK_TCMDC: Inhibition of Plasmodium falciparum Dd2 in whole red blood cells, using parasite LDH activity as an index of growth. Test compounds present at 2uM
HepG2 = assay: GSK_TCMDC: Percent inhibition of human HepG2 cell line. Test compounds present at 10uM.

SMILES	Inhibition (Plasmodium falciparum [1]) [%]	Inhibition (Plasmodium falciparum [2]) [%]	Inhibition (HepG2) [%]
CN1CCN(CCCN(Cc2csc(-c3ccc(CNCc4ccccc4)cc3)n2)C(=O)Nc2cccc(Cl)c2)CC1.O=C(O)C(F)(F)F	100	67	32
CC(C)C[C@H](NC(=O)c1cc2ccccc2s1)C(=O)N[C@H]1CCN(Cc2ccc(OC[C@@H]3CCCN3C)c3ccccc23)C1.O=C(O)C(F)(F)F	100	93	69
CN(C)CCN(C)Cc1ccc(-c2ccc(NC(=O)c3cccc(C#N)c3)cc2)cc1.O=C(O)C(F)(F)F	89	49	20
CC(=O)Nc1ccc(C(=O)Nc2cccc(-c3ccc(-c4nc5ccccc5[nH]4)cc3)c2)cn1	100	93	12
NC(=O)C1Cc2ccccc2CN1CC(=O)Nc1ccccc1Sc1ccccc1 (stereo not given)	100	99	5
Cc1cc(Br)cnc1CCCCNC1=NC(=O)CN1C	95	26	63
COc1ccc2nc(-c3cccc(C)n3)nc(Nc3ccncc3)c2c1	100	42	0
Cc1cccc2nc(-c3ccc(-c4ccc(CN5CCCCC5CO)cc4)cc3)[nH]c12.O=C(O)C(F)(F)F (stereo not given)	100	76	32
CN(C(=O)c1ccc(Br)cc1)c1ccccc1[N+](=O)[O-]	96	0	3
Cc1cc(-c2cccc(CNC3CCN(C)CC3)c2)ccc1S(=O)(=O)NC1CCC1.O=C(O)C(F)(F)F	100	96	33
